Source: PubChem (National Center for Advancing Translational Sciences (NCATS))
Shown are actives, neighbours in structure and some others; about 9.2% of the full set was active somewhere.
ELG1 DNA repair = inhibitors of ELG1-dependent DNA repair in HEK293T cells. HEK293T ELG1-luciferase reporter, luminescence, 16 h; DNA damage induced by 5-fluorouridine. Potency, µM (top dose mostly 46.1 µM), for the others: top-dose activity change, negative = inhibition, hits mostly inhibitors. hit rate 2.3% among 330,000. AID 504467; also: % is scaled to controls: 0 for no effect and ±100 for the full control effect; nearly all actives have a fitted effect of over 55% in size
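HEK293T cells expressing luciferase-tagged ELG1 (2,000/well) received 5-Fluorouridine plus compound or DMSO for 16 hr at 37 °C. Luciferase was read by ONE-Glo luminescence after 30 min at room temperature.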
ELG1 genotox = induces genotoxicity in HEK293T cells with luciferase-tagged ELG1; Potency, µM (highest dose often 46 µM), for the others: top-dose activity change, positive = activation, most hits filed as activators; HEK293T ELG1-luciferase reporter, luminescence, 16 h; hit rate 1.3% among 330,000; also: % of control where 0% means no effect; nearly all actives have a fitted effect of over 60% in size
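After overnight (16 hr) compound treatment at 37 °C, ELG1-luciferase HEK293T cells were lysed with ONE-Glo; luminescence quantified 30 min later at room temperature.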
FLuc modulator = inhibits or activates purified firefly luciferase, miR-21 counter-screen; P08659; purified FLuc, Km substrates, luminescence inhibition; Potency, µM (top dose mostly 57.5 µM), inactives show top-dose activity change, negative = inhibition, actives largely listed as inhibitors; hit rate 6.9% among 360,000; AID 588342;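 also: plate controls were vehicle for no effect and reference inhibitor for full effect; nearly all actives have a fitted effect of over 55% in size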
Target sequence (P08659 whole entry, looked up): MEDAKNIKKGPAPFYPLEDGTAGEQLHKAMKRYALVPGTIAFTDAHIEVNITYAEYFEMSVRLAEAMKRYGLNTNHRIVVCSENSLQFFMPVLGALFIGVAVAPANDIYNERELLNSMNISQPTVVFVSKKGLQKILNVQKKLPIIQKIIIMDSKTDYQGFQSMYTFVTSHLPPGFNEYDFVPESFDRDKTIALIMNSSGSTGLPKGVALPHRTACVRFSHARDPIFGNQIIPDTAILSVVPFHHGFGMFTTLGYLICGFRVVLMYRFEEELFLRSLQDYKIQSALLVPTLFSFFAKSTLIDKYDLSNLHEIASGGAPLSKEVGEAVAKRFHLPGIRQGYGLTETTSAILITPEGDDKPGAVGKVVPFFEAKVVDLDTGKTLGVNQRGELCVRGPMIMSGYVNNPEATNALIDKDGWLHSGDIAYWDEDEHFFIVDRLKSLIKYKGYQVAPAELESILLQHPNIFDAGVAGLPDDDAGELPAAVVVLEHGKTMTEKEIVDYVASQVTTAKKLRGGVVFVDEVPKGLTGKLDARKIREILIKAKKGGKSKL
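Biochemical qHTS of compounds, final roughly 60 µM downward over six points, against 10 nM purified firefly luciferase using Km concentrations of substrates (10 uM D-luciferin, 10 uM ATP) in Tris acetate pH 7.5 buffer; luminescence output.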
SMN2 splice up = SMN2 splice variant enhancement; HEK293 SMN2-luciferase splicing reporter, luminescence, 30-36 h; Potency, µM (series often up to 46.1 µM), without a hit: top-dose activity change, positive = activation, actives largely listed as activators; AID 1458; hit rate 2.8% among 210,000; also: % of control where 0% means no effect; nearly all actives have a fitted effect of over 55% in size
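HEK293 cells carry an SMN2 […]–luciferase reporter in which exon 7 inclusion puts luciferase in frame. Cells were plated 10-12 h before compound addition, then incubated 30-36 h at 37C. ONE-Glo luminescence was read; sodium butyrate at 4.5 mM final served as control.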
Rab9 promoter act = Rab9 promoter activation. Huh7 Rab9 promoter-luciferase reporter, luminescence, 24 h. Potency, µM (doses to about 9.22 µM), for the others: at the top dose activation, negative = inhibition, usual class: activators. hit rate 2.8% among 320,000; also: % of control where 0% means no effect; nearly all actives have a fitted effect of over 60% in size
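Cell-based reporter: Huh7 stable for Rab9 promoter-driven luciferase, plated in reduced-serum medium with 10% FBS at 1500 cells/well, compound-treated 24 h at 37 °C, luminescence read after 10 min reagent.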
NPC1 promoter act = NPC1 promoter activation; Huh7 NPC1 promoter luciferase reporter, 24 h; Potency, µM (top dose mostly 9.22 µM), without a hit: top-dose activation, usual class: activators; hit rate 2.4% among 320,000; AID 485313; also: % of control where 0% means no effect; nearly all actives have a fitted effect of over 60% in size
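In 1536-well qHTS, Huh7 cells harboring an NPC1 promoter–luciferase construct received compound for 24 h; activation was quantified by luminescence following luciferase reagent addition.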
Numbers without * were called inactive; ? = inconclusive; nt = no result shown. Calls follow the shape of the dose curve; as a rule, active = well fitted curve in the direction sought with a large enough effect; inconclusive = small, poorly fitted or top-dose-only effect, or another doubt; inactive = no such curve, though single readings can be large; an effect the other way counts as inactive or inconclusive. Potency is read from the fitted curve at half-maximal effect.

SMILES	ELG1 DNA repair	ELG1 genotox	FLuc modulator	SMN2 splice up	Rab9 promoter act	NPC1 promoter act
CCOC(=O)c1ccccc1NC(=O)c1cn(-c2ccc(C)c(C)c2)c(=O)c2ccccc12	?	-6%	-2%	-9%	-12%	-3%
CCOc1ccc(CNC(=O)c2ccc3c(Cl)c4c(nc3c2)CCCC4)cc1	nt	nt	-14%	-3%	nt	nt
CCc1nnc(NC(=O)c2cccc(C(=O)Nc3nnc(CC)s3)n2)s1	13µM*	-8%	19µM*	-95%	-42%	-32%
O=C(CN1CCCCC1)Nc1scc2c1c(=O)oc1ccccc12	?	15%	-9%	nt	2.8µM*	?
O=c1c(-c2cnn(-c3ccccc3)c2)coc2cc(O)ccc12	?	?	5.4µM*	nt	1.8µM*	2.8µM*
